The structures appear in SMILES notation. Out of some 270,000 compounds screened, about 5,800 (2.1%) were called active. Entries that show only a call come without a potency. Inconclusive results (about 16%) are left out. The call rests on the fitted dose curve; in most records, active means well fitted inhibition curve with a large enough effect; inconclusive means small, poorly fitted or top-dose-only effect; inactive means flat fitted curve, though single readings scatter. The sample as a whole holds a higher share of actives than the screen did.
Potency means the concentration at half of the fitted maximal effect.

Microtubule-associated protein tau (Homo sapiens), sequence (P10636 561-689 P618L limits assumed): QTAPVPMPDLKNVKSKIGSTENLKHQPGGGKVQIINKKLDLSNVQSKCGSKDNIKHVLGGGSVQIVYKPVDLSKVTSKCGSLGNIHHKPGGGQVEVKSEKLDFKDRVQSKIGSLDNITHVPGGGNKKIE

This test concerns the target Microtubule-associated protein tau (Homo sapiens) (UniProt P10636). Kind of test: qHTS for Inhibitors of Tau Fibril Formation, Thioflavin T Binding. Further: nearly all actives have a fitted effect of over 55% in size. The settings on record: recombinant tau K18 P301L (four-repeat tau fragment), heparin-induced fibrillization, ThT fluorescence; series mostly up to 57.4 µM. The essentials:
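Tau K18 P301L fragment (15 uM unlabeled plus 0.24 uM Alexa 594-labeled) in 100 mM sodium acetate pH 7 with compound, fibrillization induced by 20 uM heparin for 6 hr at 37 C. Thioflavin T (30 uM) added, fluorescence read after 1 hr (ex 450, em 510 nm).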
A general note: In qHTS, concentration-response curves come from the screen itself.
In the case of `CCC(Sc1nc2n[nH]c(C)c2c(=N)n1-c1ccccc1Cl)C(=O)N(CC)CC` (configuration not stated), the Potency result was “inactive”.
To `Cc1ccccc1C(CC(=O)c1cccs1)C(C#N)C#N` (configuration not stated) belongs 25.1 µM (active); to `COc1cc(C(=O)NCCS(=O)(=O)N2CCN(c3ccccc3)CC2)cc(OC)c1OC`, “inactive”; to `COc1ccc2cc1Oc1ccc(cc1)C[C@H]1c3cc(c(OC)cc3CCN1C)Oc1c(O)c(OC)cc3c1[C@H](C2)N(C)CC3`, “inactive”.
To `COc1ccc2oc(=O)c(C(=O)O)cc2c1` belongs “inactive”; to `CN(C)c1ccc(/C=N/NC(=O)c2ccc(Cn3cc(Br)cn3)o2)cc1`, 12.6 µM (active).
Take `COc1ccccc1N1CCN(C(CNC(=O)C(=O)NCc2ccc(C)cc2)c2cccnc2)CC1` (configuration not stated): the Potency entry was “inactive”.
The same measure for `CN1CCN(c2ccc(S(=O)(=O)Nc3ccccc3)cc2[N+](=O)[O-])CC1`: “inactive”; for `CCOc1ccc(NC(=O)C2CCN(S(=O)(=O)c3cc(-c4noc(C)n4)ccc3C)CC2)cc1`: “inactive”; for `Fc1cc(F)c2nc(Nc3nc4c(F)cccc4s3)sc2c1`: “inactive”.
With `CNC(=O)CN1C(=O)c2cccnc2Sc2ccccc21`, the Potency entry is “inactive”.
To `CC/C(=N/Nc1ccccc1)c1cnnc(SC)n1` belongs 7.08 µM (active); to `CC1CCN(S(=O)(=O)c2ccc3c(c2)N(CC(=O)NCCc2ccccc2)C(=O)CO3)CC1`, “inactive”.
For `Cc1ccc2nc(CNC(=O)c3ccccc3)[nH]c2c1`, the Potency result is “inactive”.
In the case of `Cc1cc(N2CCN(c3ccccc3)CC2)nc(N2CCOCC2)n1`, the Potency entry was “inactive”.
For `O=C(Nc1nnc(C2CC(=O)N(c3ccc(Cl)cc3)C2)s1)c1ccco1` (configuration not stated), the Potency entry was “inactive”.
Turning to `NNc1nc2c(Cl)cccc2s1`, the Potency is 22.4 µM (active).
As for `COc1ccc(/C=C/C(=O)c2ccc(OC)cc2O)cc1`, the Potency was 5.01 µM (active).
Turning to `CCOc1ccc(C(NC(=O)c2cc(OC)c(OC)c(OC)c2)c2cc(Cl)c3cccnc3c2O)cc1` (configuration not stated), the Potency result is “inactive”.
In the case of `Cc1ccc(-c2cn3c(n2)sc2cc(C(=O)NCCCc4ccccc4)ccc23)cc1`, the Potency entry is “inactive”.
As for `Cc1c(C(=O)N2CCCC2)oc2c1-c1nn(CC(=O)NCc3ccc(OC(C)C)cc3)cc1CC2`, the Potency result is “inactive”.
The same measure for `Clc1ccccc1CSc1nnc(-c2ccco2)c(-c2ccco2)n1`: 17.8 µM (active).
The same measure for `CCOCCCNC(=O)c1cc2c(=O)n3ccccc3nc2s1`: “inactive”.
As for `CCOc1ccc(NC(=O)c2c(NC(=O)Cc3ccccc3)sc3c2CCCCC3)cc1`, the Potency is 22.4 µM (active).
On to `O=C(CSc1nnc(Nc2ccccc2)s1)Nc1cccnc1Cl`, for which the Potency entry is “inactive”.
To `O=C(NC1CC(=O)N(c2ccc(F)cc2)C1)c1ccc(S(=O)(=O)N2CCCC2)cc1` (configuration not stated) belongs “inactive”; to `Cc1ccc2oc3c(c(=O)c2c1)C(c1ccc([N+](=O)[O-])cc1)N(CCCN1CCOCC1)C3=O` (configuration not stated), “inactive”.
To `CCc1ccc2nc3sc(C(=O)Nc4nnc(CC)s4)c(N)c3cc2c1` belongs 3.98 µM (active); to `Cc1c(NC(=O)Nc2ccccc2)cccc1[N+](=O)[O-]`, “inactive”.
The same measure for `O=C(O)c1ccc2c(c1)C(=O)N(NC(=O)c1ccc(O)cc1)C2=O`: “inactive”.
In the case of `Cc1nn(-c2ccc(N3CCCCC3)nn2)c(C)c1CCC(=O)NCc1ccccc1F`, the Potency entry is “inactive”.
The same measure for `CC(C)(C)c1ccc(NC(=O)NCc2ccco2)cc1`: “inactive”.
As for `O=C(Nc1nnc(SCc2ccccc2)s1)c1ccco1`, the Potency result was “inactive”.
To `Cc1ccc(Cl)cc1N1CCN(C(=O)c2cn(C)c3ccc(S(=O)(=O)N(C)C4CCCCC4)cc3c2=O)CC1` belongs “inactive”; to `CN(C)S(=O)(=O)c1cccc(C(=O)Nc2cccnc2)c1`, “inactive”.
As to `Cc1ccc(-c2nc(Cn3c(=O)cc(-c4ccccc4)c4c(C)nn(C)c43)c(C)o2)cc1`, the Potency result was “inactive”.
To `CCc1cccc(NC(=O)CN(c2ccc(C)c(C)c2)S(=O)(=O)c2ccsc2C(=O)OC)c1` belongs “inactive”.
The same measure for `NS(=O)(=O)c1ccc(NC(=S)NC(=O)c2cccc(Br)c2)cc1`: “inactive”; for `O=C(NN=C1CCC(=NNC(=O)c2cccnc2)CC1)c1cccnc1`: 39.8 µM (active).
For the compound `Cc1c(NC(=O)/C=C/C(=O)O)cccc1[N+](=O)[O-]`, the Potency result is “inactive”.
With `Brc1ccc(CSc2ccc(-c3ccco3)nn2)cc1`, the Potency result was “inactive”.
In the case of `CC(=O)Oc1cccc(N2C(=O)CC(Nc3ccc(N4CCOCC4)cc3)C2=O)c1` (configuration not stated), the Potency was 15.8 µM (active).
For `C(=N\N1CCN(c2ccccn2)CC1)/C1=C(N2CCOCC2)C(=C/c2ccccc2)/CC1`, the Potency was 11.2 µM (active).
To `COc1ccc(C(=O)CSc2c(C(C)C)cnc3c2c(=O)n(C)c(=O)n3C)cc1` belongs “inactive”; to `Nc1c(C(=O)c2cccs2)sc2nsc(SCCN3CCCCC3)c12`, 4.47 µM (active); to `c1ccc(CNc2ncnc3[nH]ncc23)cc1`, “inactive”.
The same measure for `CNc1nc(-c2ccccc2OC)nc2ccccc12`: “inactive”; for `CCOc1cc(C2C(C(=O)Nc3ccc(OC)cc3)=C(C)Nc3nc(SC)nn32)ccc1O` (configuration not stated): “inactive”; for `Cc1nc2nc(SCC(=O)NC3CCC(C)CC3)nn2c(C)c1Cc1ccccc1Cl` (configuration not stated): “inactive”.
Regarding `CCOC(=O)c1c(-c2cccc(C)c2)csc1NC(=O)c1c(-c2ccccc2)noc1C`, the Potency result was “inactive”.
The same measure for `CCOC(=O)Cc1csc(NC(=O)CSc2ccc(Br)cc2)n1`: “inactive”; for `Oc1ccc(N=Nc2nccs2)c(O)c1`: 3.55 µM (active); for `O=C(COc1ccc(Cl)cc1)Nc1ccccc1OCc1cc(=O)n2ccccc2n1`: “inactive”.
With `Cc1cccc(C2C3=C(CCCC3=O)N=C3c4ccccc4C(=O)C32)c1` (configuration not stated), the Potency is 14.1 µM (active).
The same measure for `O=C(NC1(C(F)(F)F)N=C(c2ccccc2)N(C2CCCCC2)C1=O)c1ccccc1F` (configuration not stated): “inactive”; for `COc1ccccc1CNc1ccc(-c2nc(-c3ccccc3C)no2)cc1[N+](=O)[O-]`: “inactive”; for `COc1ccc(C2C(=O)N(C3CCCCC3)CC(=O)N2Cc2ccccc2Cl)cc1OC` (configuration not stated): “inactive”.
Turning to `CC(=O)Nc1ccc(-c2csc(NC=C3C(=O)OC(C)(C)OC3=O)n2)cc1`, the Potency entry is “inactive”.
The same measure for `Cc1ccc(NC(=O)CN2CCC(C(N)=O)CC2)cc1[N+](=O)[O-]`: “inactive”; for `O=C(NCCc1c[nH]c2ccccc12)C(=O)NCC1CCCO1` (configuration not stated): “inactive”; for `Cc1nn(C)c(Oc2ccccc2)c1[N+](=O)[O-]`: “inactive”.
On to `Cc1cccc(-n2c(C)cc(/C=N\NC(=O)c3cccs3)c2C)c1`, for which the Potency entry was “inactive”.
The same measure for `O=C(c1ccc(Br)cc1)N(Cc1cccs1)c1ccc(F)cc1`: “inactive”.
For `COc1ccc(/C=C2\SC(=S)N(CC(=O)NNC(=O)c3ccncc3)C2=O)cc1`, the Potency entry is “inactive”.
For the compound `O=C(Nc1ccc(C(=O)OCc2cc(=O)n3nc(C4CC4)sc3n2)cc1)c1ccc(F)cc1`, the Potency result was “inactive”.
For the compound `Cc1ccc(-n2ncc3c(N4CCC(C(N)=O)CC4)ncnc32)cc1`, the Potency result is “inactive”.
The same measure for `Cc1ccc(/C=C(\C#N)C(=O)Nc2cccc3ncccc23)o1`: 14.1 µM (active).

Source of the values: PubChem BioAssay AID1460 (National Center for Advancing Translational Sciences (NCATS), 2008).
